tim23-1 inh – tim23-1 yeast growth inhibition | AID 463212 | S. cerevisiae tim23-1 growth, BacTiter-Glo luminescence, 24 h | inhibition, % at 20 µM | hit rate 1.3% among 330,000;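 active means growth inhibition of the mutant yeast at or above 50%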;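 further: temperature-sensitive mutant grown at 25 °C; plate controls were DMSO-treated mutant yeast for no effect and medium wells lacking yeast for full effect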
Beta2AR agonist – human beta-2 adrenergic receptor agonism by FAP | hit rate 0.43% among 340,000 | P07550 | response, % (no concentration beside the values) | Am2.2-beta2AR cells, FAP receptor internalization, flow cytometry;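 active means response above a set limit, near 3 SD of response in nonfluorescent compounds, cut at about 42% in these data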
Target sequence (P07550 whole entry, looked up): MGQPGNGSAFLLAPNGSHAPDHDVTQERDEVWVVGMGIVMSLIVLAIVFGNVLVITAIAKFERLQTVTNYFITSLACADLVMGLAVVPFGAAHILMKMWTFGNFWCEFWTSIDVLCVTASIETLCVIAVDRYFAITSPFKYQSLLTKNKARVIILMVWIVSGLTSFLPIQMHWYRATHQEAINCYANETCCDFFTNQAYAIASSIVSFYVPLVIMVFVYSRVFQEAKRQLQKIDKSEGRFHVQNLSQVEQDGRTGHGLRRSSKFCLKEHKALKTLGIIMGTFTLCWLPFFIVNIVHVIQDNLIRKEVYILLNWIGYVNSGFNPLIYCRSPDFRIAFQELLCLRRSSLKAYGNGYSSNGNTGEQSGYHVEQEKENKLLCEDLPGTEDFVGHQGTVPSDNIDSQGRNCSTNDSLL
TIM10 inh – inhibits growth of TIM10 yeast strain; hit rate 1.4% among 330,000; inhibition, % at 10 µM; S. cerevisiae TIM10 strain growth, BacTiter-Glo luminescence, 24 h;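 active means inhibition of 40% or more at the single tested concentration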;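 further: wild-type TIM10 isogenic control strain grown at permissive 25 °C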
PfHsp90 set2 – inhibits growth of yeast expressing Plasmodium falciparum Hsp90; S. cerevisiae expressing PfHsp90, BacTiter-Glo ATP, 48 h; yeast lacking PDR1 and PDR3 efflux regulators; inhibition, % at 9.4 µM; hit rate 0.32% among 310,000; AID 504621;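 active means every replicate shows inhibition above about 80%, whatever the replicate mean, limit read from the data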;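 further: 0% = DMSO neutral controls and 100% = 20 µM radicicol positive controls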
tim10-1 inh – growth inhibitors of tim10-1 mutant yeast; hit rate 2.2% among 330,000; AID 463190; inhibition, % at 20 µM; S. cerevisiae tim10-1 ts strain growth, BacTiter-Glo, 24 h;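 active means inhibition of at least 40%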;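 further: mutant grown at 25 °C; 0% = DMSO wells with yeast and 100% = wells holding no yeast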
tim10-1 conf – confirmation of tim10-1 mutant yeast growth inhibitors | hit rate 56% among 7,400 | inhibition, % at 20 µM | S. cerevisiae tim10-1 ts strain growth, BacTiter-Glo, 24 h | shares compounds with tim10-1 inh | AID 463213;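 active means inhibition of yeast growth at or above a set limit in either of two repeat tests at 20 µM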;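 further: tim10-1 mutant grown at permissive 25 °C to find synthetic lethal compounds; 0% = DMSO yeast wells and 100% = medium wells without yeast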
* hit, by the source's call; x = no result shown. The list is not random: actives were taken first. Their share in the collection is about 3.8%.

SMILES	tim23-1 inh	Beta2AR agonist	TIM10 inh	PfHsp90 set2	tim10-1 inh	tim10-1 conf
CC(C)(C)OC(=O)N1CCN(C(=O)c2[nH]cnc2C(=O)Nc2nccs2)CC1	-0.5	-2.1	-2.1	8.5	2.3	x
COc1cc(Br)cc(/C=C/c2ccc3cccc(O)c3n2)c1O	40.6	13.6	20.5	-64.8	49.2*	37.8*
CCOc1ccc(C(c2c(C)[nH][nH]c2=O)c2c(C)[nH][nH]c2=O)cc1OC	49.7	-5.2	26.1	2.4	42.0*	23.6
CSc1ncccc1C(=O)N1CCN(S(=O)(=O)c2ccc3c(c2)OCCO3)CC1	15.1	-1.7	9.5	x	11.9	x
CCc1nnc(NS(=O)(=O)c2ccc(NCc3ccccc3O)cc2)s1	-3.2	-1.3	-10.6	17.1	0.9	x
CCc1ccc(/C=N/n2c(C3CCCCC3)n[nH]c2=S)cc1	39.7	-5.3	20.9	-11.0	9.7	x
CC(=O)c1ccc(OCCCC(=O)N2CCN(S(=O)(=O)c3ccc(C(C)C)cc3)CC2)cc1	28.8	-2.1	17.6	9.7	16.0	x
COc1ccccc1N/C(=N/S(=O)(=O)c1ccc(Cl)cc1)c1ccccc1	36.8	-0.3	26.3	-8.6	40.6*	27.6
CCc1ccc(-c2ccc3nnc(SC)n3n2)cc1	42.1	-4.7	17.1	-39.9	55.6*	18.2
O=C(Nc1ccccc1Cl)c1ccccc1	10.3	1.0	-8.9	-7.0	10.3	x
CCOc1ncccc1C(=O)OCC(=O)N1CCC(C)CC1	8.5	-4.9	4.0	-1.7	-0.4	x
Cc1cccc(NS(=O)(=O)c2cccc(C(=O)NCC3(N4CCOCC4)CCCCC3)c2)c1	x	0.6	x	-0.7	x	x
COC(=O)c1sc(S(=O)(=O)N2CCCCC2C)c(C(=O)OC)c1C (stereo not given)	41.2	9.2	18.9	14.6	14.1	x
COC(=O)c1ccc(COC(=O)c2ccc(C)c(S(=O)(=O)N3CCCCC3)c2)cc1	7.6	5.1	-4.0	x	5.8	x
COc1ccc(C)cc1NC(=O)N1CCCc2ccccc21	25.9	1.8	3.7	-5.4	46.7*	15.3
COc1cc(C(=O)Nc2ccc(Nc3ccccc3)cc2)cc(OC)c1OC	42.5	12.3	25.1	-6.4	43.3*	41.6*
Cc1ccc2oc(C(=O)N3CCN(Cc4ncccc4C)CC3)c(C)c2c1	40.3	-3.9	26.6	10.1	41.0*	17.9
FC(F)(F)c1cnc(Nc2ccc(N3CCOCC3)cc2)c(Cl)c1	19.4	3.4	14.9	-114.7	44.4*	20.9
CN(C)S(=O)(=O)c1ccc2nc(NC(=O)c3cccs3)sc2c1	40.5	-5.7	27.5	6.8	20.8	x
COc1ccc(C2=NN(C(N)=S)C(c3ccco3)C2)cc1 (stereo not given)	5.5	4.7	-4.1	-14.9	6.7	x
OCC[C@@H]1NCc2cc(CO)cc(-c3ccccc3)c21	x	-7.5	x	-2.7	x	x
O=C1ON=C(c2ccccc2)/C1=C\c1ccco1	28.7	0.0	27.3	-3.7	26.1	x
CCNC(=S)Nc1cc2oc3ccccc3c2cc1OC	34.0	9.8	18.0	4.4	1.5	x
CCN1C[C@@H]2[C@@H]3C(=O)N(C)C(=O)[C@@H]3[C@](Cc3ccccc3)(C1=O)N2C(=O)c1ccc(Cl)cc1	x	-5.6	x	12.1	x	x
CN(C)c1ccc([C@@H]2[C@@H]([N+](=O)[O-])[C@H]3C=Cc4ccccc4N3[C@H]2C(=O)c2ccc(Cl)cc2)cc1	33.3	-2.7	17.3	-5.4	44.8*	25.8
SMILES	tim23-1 inh	Beta2AR agonist	TIM10 inh	PfHsp90 set2	tim10-1 inh	tim10-1 conf
COc1ccc(N2CCN(C(=O)CSc3nnc4n3C(C)(C)Cc3ccccc3-4)CC2)cc1	37.7	-0.6	17.5	2.9	46.0*	25.1
CC1CCN(S(=O)(=O)c2ccc(C(=O)Nc3nnc(C4CC4)o3)cc2)CC1	37.6	1.3	19.6	x	41.4*	9.9
Cc1cccc(N2CCN(C(=O)C3CCN(c4ncnc5c4nc4n5CCCCC4)CC3)CC2)c1C	38.9	22.9	29.5	-77.4	56.1*	22.1
COc1ccc(-c2nn(-c3ccccc3)cc2/C=C(\CC(=O)O)c2nc3ccccc3s2)cc1OC	32.7	1.4	19.5	-25.4	71.4*	41.5*
Cc1ccc(C(=O)Nc2nccs2)cc1	16.4	-0.3	26.1	-5.3	-10.7	x
COc1ccc(OCC(=O)N2N=C(C(F)F)CC2(O)C(F)F)cc1 (stereo not given)	21.2	17.1	1.8	15.6	52.8*	42.5*
CCCn1cnc2c(SCc3ccccc3Cl)nc(N)nc21	x	-16.0	x	-2.4	x	x
CCc1nn(CCCC(=O)N2CCN(c3cccc(C)c3C)CC2)c(=O)c2cc3occc3n12	38.3	-1.4	27.4	-3.3	54.0*	20.6
CC(c1ccccc1)N1CC(C(=O)N2CCCC(C(N)=O)C2)CC1=O (stereo not given)	6.9	-4.5	-1.4	-5.8	4.5	x
CC(C(=O)NCc1ccc(Cl)cc1)n1cccc1C(=O)c1ccccc1 (stereo not given)	35.0	-7.0	6.0	-9.6	41.0*	-10.4
O=C(CSc1ncnc2c1nnn2Cc1ccccc1F)NCC1CCCO1 (stereo not given)	12.0	3.0	13.5	-8.3	22.6	x
COc1ccc2nc(SCC(=O)NC3CCCC3)c(C)cc2c1	2.5	-21.9	15.6	8.3	5.0	x
CC1(c2ccc(OC(F)F)cc2)NC(=O)N(/N=C/c2c(O)ccc3ccccc23)C1=O (stereo not given)	47.0	-0.6	21.7	7.7	41.9*	26.8
O=C(NCC1(N2CCCCC2)CCCCC1)c1cccc(S(=O)(=O)Nc2ccc(F)cc2)c1	-11.9	9.2	-13.1	6.9	-4.6	x
COc1ccc2c(=O)c(-c3ccc(OC)c(OC)c3)coc2c1	9.7	1.2	8.4	14.7	27.7	x
O=c1oc2ccccc2c(O)c1/C=N/c1ncccn1	12.8	3.6	-2.8	-4.5	6.8	x
c1ccc(-c2cc3n(c2)CCc2ccccc2-3)cc1	27.4	11.1	24.8	13.2	41.8*	28.6
CC(=O)Oc1ccc(C23c4ccccc4C2(OC(C)=O)c2cc(OC(C)=O)ccc23)cc1 (stereo not given)	x	-123.8	x	-24.6	x	x
O=[N+]([O-])c1c(NCCCO)cc(Sc2nc3ccccc3s2)c2nonc12	30.2	96.1*	11.4	x	84.8*	85.0*
CCOC(=O)C1CSc2[nH]c(=O)sc2C1c1ccccc1 (stereo not given)	36.9	-6.0	21.2	-7.0	40.0	16.2
C[C@H](CCC(=O)NCC(=O)O)[C@H]1CC[C@H]2C3[C@H](O)C[C@@H]4C[C@H](O)CC[C@]4(C)[C@H]3C[C@H](O)[C@]12C (stereo not given in full)	1.0	0.1	15.6	5.4	12.7	x
CC1(CCc2ccccc2)NC(=O)NC1=O (stereo not given)	x	-2.2	x	x	x	x
CCC1CCCCN1C(=O)CSc1nnc(-c2ccc(Cl)s2)o1 (stereo not given)	42.3	-3.6	9.0	-4.9	51.5*	24.5
C[C@@]12CCC=C[C@H]1[C@H](c1ccc3ccccc3c1)N(Cc1ccccc1)C2=O	11.6	8.8	13.0	26.2	52.2*	53.0*
